PubChem BioAssay AID1159580 (chemical genetic matrix, 2015)
The whole screen tested about 5,500 compounds, of which about 2,000 (36%) were called active. Another 18% or so got no clear call; they are omitted. No stated cut-off is given here; in the data, active means normalized growth mostly below about 0.91 (no sharp cut-off); inconclusive means no clear call, values can overlap the other calls; inactive means mostly above about 0.92. This is one part of the list.

Assay: chemical genetic growth profiling, strain panel (AID 1159580);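 further: tested at 20 µM; growth read once vehicle control cultures reached saturation at 30 °C; 1 = growth at the plate median or of vehicle wells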
Settings: growth OD
[1] = S. cerevisiae deletion strains, locus YBR021W, strain FUR4, stronger effect = lower value
[2] = S. cerevisiae deletion strains, locus YBR229C, strain ROT2, stronger effect = lower value
[3] = S. cerevisiae deletion strains, locus YCL029C, strain bik1, stronger effect = lower value
[4] = S. cerevisiae deletion strains, locus YDL035C, strain GPR1, stronger effect = lower value
[5] = S. cerevisiae deletion strains, locus YDL074C, strain BRE1, stronger effect = lower value
[6] = S. cerevisiae deletion strains, locus YDL101C, strain DUN1, stronger effect = lower value
[7] = S. cerevisiae deletion strains, locus YDL185W, strain tfp1, stronger effect = lower value
[8] = S. cerevisiae deletion strains, locus YDL192W, strain arf1, stronger effect = lower value
[9] = S. cerevisiae deletion strains, locus YDR101C, strain arx1, stronger effect = lower value
[10] = S. cerevisiae deletion strains, locus YDR150W, strain NUM1, stronger effect = lower value
[11] = S. cerevisiae deletion strains, locus YDR162C, strain NBP2, stronger effect = lower value
[12] = S. cerevisiae deletion strains, locus YDR318W, strain mcm21, stronger effect = lower value
[13] = S. cerevisiae deletion strains, locus YDR388W, stronger effect = lower value
[14] = S. cerevisiae deletion strains, locus YDR502C, strain sam2, stronger effect = lower value
[15] = S. cerevisiae deletion strains, locus YEL061C, strain CIN8, stronger effect = lower value
[16] = S. cerevisiae deletion strains, locus YER110C, stronger effect = lower value
[17] = S. cerevisiae deletion strains, locus YER155C, strain BEM2, stronger effect = lower value
[18] = S. cerevisiae deletion strains, locus YER167W, strain BCK2, stronger effect = lower value
[19] = S. cerevisiae deletion strains, locus YGL078C, strain dbp3, stronger effect = lower value
[20] = S. cerevisiae deletion strains, locus YGL086W, strain mad1, stronger effect = lower value
[21] = S. cerevisiae deletion strains, locus YGL248W, strain PDE1, stronger effect = lower value
[22] = S. cerevisiae deletion strains, locus YGR135W, strain pre9, stronger effect = lower value
[23] = S. cerevisiae deletion strains, locus YGR252W, strain gcn5, stronger effect = lower value
[24] = S. cerevisiae deletion strains, locus YHR030C, strain SLT2, stronger effect = lower value
[25] = S. cerevisiae deletion strains, locus YHR079C, strain IRE1 (second series), stronger effect = lower value
[26] = S. cerevisiae deletion strains, locus YHR094C, strain hxt1, stronger effect = lower value
[27] = S. cerevisiae deletion strains, locus YHR129C, strain ARP1, stronger effect = lower value
[28] = S. cerevisiae deletion strains, locus YHR200W, strain rpn10, stronger effect = lower value
[29] = S. cerevisiae deletion strains, locus YIL066C, strain RNR3, stronger effect = lower value
[30] = S. cerevisiae deletion strains, locus YIL073C, strain SPO22, stronger effect = lower value
[31] = S. cerevisiae deletion strains, locus YIL125W, strain kgd1, stronger effect = lower value
[32] = S. cerevisiae deletion strains, locus YIR030C, strain dcg1, stronger effect = lower value
[33] = S. cerevisiae deletion strains, locus YJL095W, strain BCK1, stronger effect = lower value
[34] = S. cerevisiae deletion strains, locus YJL134W, strain LCB3, stronger effect = lower value
[35] = S. cerevisiae deletion strains, locus YJL168C, strain set2, stronger effect = lower value
[36] = S. cerevisiae deletion strains, locus YJL187C, strain SWE1 (second series), stronger effect = lower value
[37] = S. cerevisiae deletion strains, locus YJR043C, strain POL32, stronger effect = lower value
[38] = S. cerevisiae deletion strains, locus YJR075W, strain HOC1, stronger effect = lower value
[39] = S. cerevisiae deletion strains, locus YKL009W, strain mrt4, stronger effect = lower value
[40] = S. cerevisiae deletion strains, locus YKL068W, stronger effect = lower value
[41] = S. cerevisiae deletion strains, locus YKL085W, strain MDH1 (second series), stronger effect = lower value
[42] = S. cerevisiae deletion strains, locus YKL085W, strain MDH1, stronger effect = lower value
[43] = S. cerevisiae deletion strains, locus YKR001C, strain vps1, stronger effect = lower value
[44] = S. cerevisiae deletion strains, locus YLR039C, strain RIC1, stronger effect = lower value
[45] = S. cerevisiae deletion strains, locus YLR058C, strain SHM2, stronger effect = lower value
[46] = S. cerevisiae deletion strains, locus YLR102C, strain apc9, stronger effect = lower value
[47] = S. cerevisiae deletion strains, locus YLR262C, strain YPT6, stronger effect = lower value
[48] = S. cerevisiae deletion strains, locus YLR268W, strain sec22, stronger effect = lower value
[49] = S. cerevisiae deletion strains, locus YLR330W, strain CHS5, stronger effect = lower value
[50] = S. cerevisiae deletion strains, locus YLR342W, strain FKS1 (second series), stronger effect = lower value
[51] = S. cerevisiae deletion strains, locus YLR371W, strain rom2, stronger effect = lower value
[52] = S. cerevisiae deletion strains, locus YLR418C, strain cdc73, stronger effect = lower value
[53] = S. cerevisiae deletion strains, locus YML016C, strain PPZ1, stronger effect = lower value
[54] = S. cerevisiae deletion strains, locus YML032C, strain rad52, stronger effect = lower value
[55] = S. cerevisiae deletion strains, locus YML124C, strain tub3, stronger effect = lower value
[56] = S. cerevisiae deletion strains, locus YMR078C, strain ctf18, stronger effect = lower value
[57] = S. cerevisiae deletion strains, locus YMR223W, strain ubp8, stronger effect = lower value
[58] = S. cerevisiae deletion strains, locus YMR263W, strain SAP30, stronger effect = lower value
[59] = S. cerevisiae deletion strains, locus YMR307W, strain GAS1, stronger effect = lower value
[60] = S. cerevisiae deletion strains, locus YNL067W, strain RPL9B, stronger effect = lower value
[61] = S. cerevisiae deletion strains, locus YNL128W, strain TEP1, stronger effect = lower value
[62] = S. cerevisiae deletion strains, locus YNL233W, strain BNI4, stronger effect = lower value
[63] = S. cerevisiae deletion strains, locus YNL250W, strain rad50, stronger effect = lower value
[64] = S. cerevisiae deletion strains, locus YNL271C, strain bni1, stronger effect = lower value
[65] = S. cerevisiae deletion strains, locus YNL298W, strain CLA4, stronger effect = lower value
[66] = S. cerevisiae deletion strains, locus YNL307C, strain MCK1, stronger effect = lower value
[67] = S. cerevisiae deletion strains, locus YNL322C, strain KRE1, stronger effect = lower value
[68] = S. cerevisiae deletion strains, locus YNR052C, strain pop2, stronger effect = lower value
[69] = S. cerevisiae deletion strains, locus YOL012C, strain htz1
[70] = S. cerevisiae deletion strains, locus YOL147C, strain pex11, stronger effect = lower value
[71] = S. cerevisiae deletion strains, locus YOR061W, strain CKA2, stronger effect = lower value
[72] = S. cerevisiae deletion strains, locus YOR069W, strain VPS5, stronger effect = lower value
[73] = S. cerevisiae deletion strains, locus YOR136W, strain idh2, stronger effect = lower value
[74] = S. cerevisiae deletion strains, locus YOR144C, strain elg1, stronger effect = lower value
[75] = S. cerevisiae deletion strains, locus YOR184W, strain ser1, stronger effect = lower value
[76] = S. cerevisiae deletion strains, locus YOR316C, strain cot1, stronger effect = lower value
[77] = S. cerevisiae deletion strains, locus YPR119W, strain clb2, stronger effect = lower value
[78] = S. cerevisiae deletion strains, locus YPR141C, strain kar3, stronger effect = lower value
[79] = S. cerevisiae deletion strains, locus YPR163C, strain tif3, stronger effect = lower value
[80] = S. cerevisiae deletion strains, locus YPR167C, strain met16, stronger effect = lower value
[81] = S. cerevisiae deletion strains, strain wtn01, stronger effect = lower value
[82] = S. cerevisiae deletion strains, locus YGR078C, strain PAC10, stronger effect = lower value
[83] = S. cerevisiae deletion strains, locus YNL153C, strain GIM3, stronger effect = lower value

Measured: normalized growth

CC(=O)O[C@@H]1CC2C(C)(C)CCC[C@]2(C)C2CC[C@]3(C)C(=CC(=O)O[C@H]3c3ccoc3)[C@@]21C (stereo partly drawn)
inactive: [1] 1.02 | [2] 1.01 | [3] 1 | [4] 1.02 | [5] 1.01 | [6] 1.01 | [7] 1.01 | [8] 0.999 | [9] 1.01 | [10] 1.02 | [11] 1 | [12] 0.981 | [13] 1.01 | [14] 0.977 | [15] 1.02 | [16] 1.01 | [17] 1 | [18] 1.02 | [19] 0.982 | [20] 0.984 | [21] 1.01 | [22] 0.978 | S. cerevisiae deletion strains, locus YGR229C, strain SMI1, stronger effect = lower value 0.97 | [23] 0.993 | [24] 1.02 | [25] 1 | [26] 1 | [27] 1.02 | [28] 1.01 | [29] 1.02 | [30] 1.02 | [31] 1 | [32] 1 | [33] 0.97 | [34] 1.02 | [35] 0.994 | [36] 1 | [37] 1.05 | [38] 1.01 | [39] 1.03 | [40] 0.989 | [41] 1.01 | [42] 1.01 | [43] 0.967 | [44] 0.902 | [45] 1.01 | [46] 1 | [47] 0.928 | [48] 0.973 | [49] 1.02 | [50] 0.983 | [51] 1 | [52] 0.941 | [53] 1.02 | [54] 0.99 | [55] 0.993 | [56] 0.986 | [57] 0.983 | [58] 1.02 | [59] 1.09 | [60] 1.01 | [61] 1.03 | [62] 0.948 | [63] 0.968 | [64] 1 | [65] 0.992 | [66] 0.992 | [67] 1.02 | [68] 0.993 | S. cerevisiae deletion strains, locus YOL006C, strain TOP1, stronger effect = lower value 1.06 | [69] 0.86 | [70] 1.01 | [71] 1.01 | [72] 1.02 | [73] 0.997 | [74] 0.999 | [75] 0.982 | [76] 1 | [77] 0.985 | [78] 1.01 | [79] 0.994 | [80] 0.998 | [81] 0.996

O=C(O)CCC(=O)N1CCCC1C(=O)O (stereo not drawn)
inactive: S. cerevisiae deletion strains, locus YAL040C, strain CLN3, stronger effect = lower value 1.03 | S. cerevisiae deletion strains, locus YCL061C, strain MRC1 (second series), stronger effect = lower value 1 | [10] 0.998 | S. cerevisiae deletion strains, locus YDR363W, strain ESC2, stronger effect = lower value 1.02 | S. cerevisiae deletion strains, locus YER002W, strain NOP16, stronger effect = lower value 1.01 | [82] 0.979 | [38] 1.03 | [58] 1.01 | [59] 0.972 | [61] 0.999 | [83] 1.24 | S. cerevisiae deletion strains, locus YNL175C, strain NOP13, stronger effect = lower value 0.991 | S. cerevisiae deletion strains, locus YNL197C, strain WHI3, stronger effect = lower value 0.993 | S. cerevisiae deletion strains, locus YNL224C, strain SQS1, stronger effect = lower value 0.992 | [67] 1.02 | S. cerevisiae deletion strains, locus YOR083W, strain WHI5 (second series), stronger effect = lower value 0.989

O=C(O)c1cc(O)ccc1O
inactive: S. cerevisiae deletion strains, locus YAL013W, strain DEP1, stronger effect = lower value 0.986 | [1] 0.948 | [2] 0.992 | [3] 0.994 | [4] 0.995 | [5] 0.978 | [6] 0.999 | [7] 1 | [8] 0.993 | [9] 0.965 | [10] 0.993 | [11] 1.01 | [12] 1.01 | [13] 0.989 | [14] 0.989 | [15] 0.998 | [16] 0.981 | [17] 0.996 | [18] 0.988 | [19] 0.988 | [20] 0.975 | [21] 1.02 | [82] 1.02 | [22] 1.01 | [23] 1.12 | [24] 0.989 | [25] 0.986 | [26] 0.99 | [27] 0.994 | [28] 0.989 | [29] 0.985 | [30] 0.976 | [31] 0.987 | [32] 1 | [33] 1.03 | [34] 0.984 | [35] 0.998 | [36] 1.01 | [37] 1.01 | [39] 0.964 | [40] 0.992 | [41] 1 | [42] 1 | S. cerevisiae deletion strains, locus YKL190W, strain CNB1, stronger effect = lower value 0.997 | [43] 0.985 | [44] 1.05 | [45] 1 | [46] 0.987 | [47] 1.05 | [48] 0.986 | [49] 0.991 | [50] 0.95 | [51] 0.989 | [52] 1.05 | [53] 0.995 | [54] 1.01 | [55] 1 | [56] 0.992 | [57] 1.04 | [59] 1.07 | [60] 1.01 | [83] 1.02 | [62] 1 | [63] 0.976 | [64] 0.994 | [65] 0.994 | [66] 0.98 | [67] 1 | [68] 1 | [69] 1.12 | [70] 0.99 | [71] 0.996 | [72] 0.987 | [73] 0.995 | [74] 0.989 | [75] 1 | [76] 0.985 | S. cerevisiae deletion strains, locus YPL241C, strain CIN2, stronger effect = lower value 1 | [77] 0.994 | [78] 0.981 | [79] 0.999 | [80] 1.01 | [81] 0.943 | S. cerevisiae strains, strain wild type, stronger effect = lower value 0.994
